Data on 26 sequences can be found in paper doi:10.1101/2024.03.05.583629.

Chain of pT7_6His-AlfaTag-HOXD13 (P35453 263-343): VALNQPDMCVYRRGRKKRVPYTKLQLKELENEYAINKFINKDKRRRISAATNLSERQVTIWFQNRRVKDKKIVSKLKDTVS

The test has as its target pT7_6His-AlfaTag-HOXD13 (human, UniProt P35453 263-343). Description: PADIT-seq. To be noted: dsDNA, one strand shown.
With “CTCGAGGATATCAAGATCTGGCCTCGGCGTTTTATTAGGAACCTCTAGCTAGCCGACTCACTATAGGGATAATCGCCCTGAGCAAAGACC”, the binding signal amounted to 3.19 ± 0.0762 log2FC. With “CTCGAGGATATCAAGATCTGGCCTCGGCTAGTTAAAAGGAACCTCTAGCTAGCCGACTCACTATAGGGATAATCGCCCTGAGCAAAGACC”, the binding signal worked out at 2.53 ± 0.0756 log2FC. In turn, “CTCGAGGATATCAAGATCTGGCCTCGGCTGGTTAAAAGGAACCTCTAGCTAGCCGACTCACTATAGGGATAATCGCCCTGAGCAAAGACC” came in with a binding signal of 1.48 ± 0.0798 log2FC. In the case of “CTCGAGGATATCAAGATCTGGCCTCGGCTTGATAAAAGGAACCTCTAGCTAGCCGACTCACTATAGGGATAATCGCCCTGAGCAAAGACC”, the binding signal stood at 0.619 ± 0.0899 log2FC. On to “CTCGAGGATATCAAGATCTGGCCTCGGCCTTTTACCCGGAACCTCTAGCTAGCCGACTCACTATAGGGATAATCGCCCTGAGCAAAGACC”, for which the binding signal was -0.00238 ± 0.0891 log2FC.

Take “CTCGAGGATATCAAGATCTGGCCTCGGCGTTTTAACTGGAACCTCTAGCTAGCCGACTCACTATAGGGATAATCGCCCTGAGCAAAGACC”: the binding signal came out at 1.39 ± 0.0832 log2FC. “CTCGAGGATATCAAGATCTGGCCTCGGCCTTTTATCAGGAACCTCTAGCTAGCCGACTCACTATAGGGATAATCGCCCTGAGCAAAGACC” gave a binding signal of 2.19 ± 0.0738 log2FC. In the case of “CTCGAGGATATCAAGATCTGGCCTCGGCTATATAAAAGGAACCTCTAGCTAGCCGACTCACTATAGGGATAATCGCCCTGAGCAAAGACC” it was 2.63 ± 0.0902 log2FC. “CTCGAGGATATCAAGATCTGGCCTCGGCGTTTTACCCGGAACCTCTAGCTAGCCGACTCACTATAGGGATAATCGCCCTGAGCAAAGACC” came in with a binding signal of -0.0427 ± 0.101 log2FC. “CTCGAGGATATCAAGATCTGGCCTCGGCTTTTTATTCGGAACCTCTAGCTAGCCGACTCACTATAGGGATAATCGCCCTGAGCAAAGACC”: the binding signal is 1.86 ± 0.0775 log2FC. In the case of “CTCGAGGATATCAAGATCTGGCCTCGGCTTTTTAACGGGAACCTCTAGCTAGCCGACTCACTATAGGGATAATCGCCCTGAGCAAAGACC” it was 1.89 ± 0.0968 log2FC; in that of “CTCGAGGATATCAAGATCTGGCCTCGGCATTCTAAAAGGAACCTCTAGCTAGCCGACTCACTATAGGGATAATCGCCCTGAGCAAAGACC”, -0.358 ± 0.0968 log2FC; in that of “CTCGAGGATATCAAGATCTGGCCTCGGCATTTTACTGGGAACCTCTAGCTAGCCGACTCACTATAGGGATAATCGCCCTGAGCAAAGACC”, 2.8 ± 0.0813 log2FC. “CTCGAGGATATCAAGATCTGGCCTCGGCCTTTTACCGGGAACCTCTAGCTAGCCGACTCACTATAGGGATAATCGCCCTGAGCAAAGACC” showed a binding signal of 0.698 ± 0.0877 log2FC.

In turn, “CTCGAGGATATCAAGATCTGGCCTCGGCGTTTTAGAAGGAACCTCTAGCTAGCCGACTCACTATAGGGATAATCGCCCTGAGCAAAGACC” gave a binding signal of 0.37 ± 0.103 log2FC. Then “CTCGAGGATATCAAGATCTGGCCTCGGCCGCCCATATGGAACCTCTAGCTAGCCGACTCACTATAGGGATAATCGCCCTGAGCAAAGACC”, with -0.841 ± 0.12 log2FC. “CTCGAGGATATCAAGATCTGGCCTCGGCATTTTAGGTGGAACCTCTAGCTAGCCGACTCACTATAGGGATAATCGCCCTGAGCAAAGACC” registered a binding signal of 0.159 ± 0.111 log2FC. “CTCGAGGATATCAAGATCTGGCCTCGGCATTTTAAGCGGAACCTCTAGCTAGCCGACTCACTATAGGGATAATCGCCCTGAGCAAAGACC” showed a binding signal of 0.548 ± 0.1 log2FC.

Regarding “CTCGAGGATATCAAGATCTGGCCTCGGCCGCCCATTAGGAACCTCTAGCTAGCCGACTCACTATAGGGATAATCGCCCTGAGCAAAGACC”, the binding signal is -0.218 ± 0.102 log2FC. As to “CTCGAGGATATCAAGATCTGGCCTCGGCACAATAAAAGGAACCTCTAGCTAGCCGACTCACTATAGGGATAATCGCCCTGAGCAAAGACC”, the binding signal stood at 2.72 ± 0.0742 log2FC.

Consider “CTCGAGGATATCAAGATCTGGCCTCGGCCGGCTAAAAGGAACCTCTAGCTAGCCGACTCACTATAGGGATAATCGCCCTGAGCAAAGACC”, for which the binding signal is -0.621 ± 0.107 log2FC. Take “CTCGAGGATATCAAGATCTGGCCTCGGCGATATAAAAGGAACCTCTAGCTAGCCGACTCACTATAGGGATAATCGCCCTGAGCAAAGACC”: the binding signal was 1.99 ± 0.0693 log2FC. For the sequence “CTCGAGGATATCAAGATCTGGCCTCGGCGGATTAAAAGGAACCTCTAGCTAGCCGACTCACTATAGGGATAATCGCCCTGAGCAAAGACC”, the binding signal was 1.17 ± 0.076 log2FC. The sequence “CTCGAGGATATCAAGATCTGGCCTCGGCATTTTAGCGGGAACCTCTAGCTAGCCGACTCACTATAGGGATAATCGCCCTGAGCAAAGACC” yielded a binding signal of 0.146 ± 0.1 log2FC. “CTCGAGGATATCAAGATCTGGCCTCGGCATTTTATTAGGAACCTCTAGCTAGCCGACTCACTATAGGGATAATCGCCCTGAGCAAAGACC” had a binding signal of 3.28 ± 0.0692 log2FC. As to “CTCGAGGATATCAAGATCTGGCCTCGGCGGTATAAAAGGAACCTCTAGCTAGCCGACTCACTATAGGGATAATCGCCCTGAGCAAAGACC”, the binding signal came to 1.44 ± 0.072 log2FC.
